In test [1] the target is Progesterone receptor (Homo sapiens) (UniProt P06401). The experiment in a line: qHTS assay to identify small molecule agonists of the progesterone receptor (PR) signaling pathway (AID 1346784; calls by dose curve; also: % is scaled to controls: 0 for no effect and ±100 for the full control effect; nearly all actives have a fitted effect of over 30% in size). The method, boiled down:
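Compounds were tested for PR agonism in HEK 293T cells bearing a beta-lactamase gene under UAS control. Treatment lasted 16 hr at 37C; signal came from fluorescence of a FRET substrate.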
(qHTS replaces the single test concentration by a dilution series.)

For test [2] the target is unchanged. The test can be described thus: qHTS assay to identify small molecule antagonists of the progesterone receptor (PR) signaling pathway (AID 1346795; active = well fitted inhibition curve with a large enough effect in the signal ratio in the repeat runs, not every such curve was filed as active; the % refers to the signal ratio; also: potency is read from the fitted curve at half-maximal effect). The method, boiled down:
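In HEK293T cells bearing the PR-UAS-bla reporter, compound effects on promegestone-driven (1 nM) beta-lactamase expression are assessed after 16 hr using a fluorescent FRET substrate incubated 2 hr at room temperature.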

The nature of test [3]: qHTS assay to identify small molecule antagonists of the progesterone receptor (PR) signaling pathway - cell viability counter screen (AID 1346798). Also: series mostly up to about 92 µM; % is scaled to controls: 0 for no effect and ±100 for the full control effect; nearly all actives have a fitted effect of over 50% in size. The method, boiled down:
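Following a 4 hr attachment, PR-UAS-bla HEK293T cells in charcoal-stripped FBS medium were exposed to compounds with R5020 for 16 hr; CellTiter-Glo was added and luminescence read after 30 min at room temperature.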

Test [4] in a line: qHTS assay to identify small molecule agonists of the progesterone receptor (PR) signaling pathway - cell viability counter screen (AID 1346799; calls by dose curve; also: % is scaled to controls: 0 for no effect and ±100 for the full control effect; nearly all actives have a fitted effect of over 45% in size). The method, boiled down:
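Here, 3,000 PR-UAS-bla HEK293T cells per well were treated with compounds for 16 hr after a 6 hr preincubation at 37C and 5% CO2; cell viability is the CellTiter-Glo luminescence signal.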

Test [5] in a line: qHTS assay to identify small molecule antagonists of the TGF-beta/Smad signaling pathway - cell viability counter screen (AID 1346824). Also: % is scaled to controls: 0 for no effect and ±100 for the full control effect; nearly all actives have a fitted effect of over 50% in size. The method, boiled down:
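Cytotoxicity counter-screen run in the same wells as the beta-lactamase Smad reporter read: CellTiter-Glo luminescence after 30 min at room temperature. HEK 293T SBE-bla cells had 5 hr compound exposure at 37 C with TGF-beta1 (0.25 ng/mL stock).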

The nature of test [6]: qHTS assay to identify small molecule agonists of the TGF-beta/Smad signaling pathway - cell viability counter screen (AID 1346829). Also: top concentration of the series differs between compounds; % is scaled to controls: 0 for no effect and ±100 for the full control effect; nearly all actives have a fitted effect of over 45% in size. The method, boiled down:
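CellTiter-Glo luminescence readout; SBE-bla HEK 293T cells, overnight plating, compound 5 hr at 37 C/5% CO2, then bla substrate 2 hr RT, then CellTiter-Glo 30 min RT.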

Test [7] in a line: qHTS assay to identify small molecule agonists of the TGF-beta/Smad signaling pathway (AID 1346859; active = well fitted activation curve with a large enough effect in the signal ratio in the repeat runs, not every such curve was filed as active; the % refers to the signal ratio; also: series mostly up to about 77 µM; % is scaled to controls: 0 for no effect and ±100 for the full control effect). The method, boiled down: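 Each well held 4,000 SBE-bla HEK 293T cells incubated overnight before compound addition; 5 hr later the cleavable FRET substrate went on for 2 hr at room temperature, and fluorescence was read at two emissions.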
The nature of test [8]: Human pregnane X receptor (PXR) small molecule agonists, qHTS cell viability counter screen (AID 1346977). Also: % is scaled to controls: 0 for no effect and ±100 for the full control effect; nearly all actives have a fitted effect of over 50% in size. The method, boiled down:
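Tox21 qHTS format; PXR-Luc HepG2, 2,000/well, charcoal-stripped FBS 5%. Cpd exposure 24hr. Read: CellTiter-Fluor fluorescence, multiplexed with luciferase.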

Test [9] in a line: Caspase-3/7 induction in HepG2 cells by small molecules, qHTS assay (AID 1346978). Also: % is scaled to controls: 0 for no effect and ±100 for the full control effect; nearly all actives have a fitted effect of over 15% in size. The method, boiled down:
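Caspase-3/7 induction was measured by Caspase-Glo 3/7 luminescence (30 min, room temperature) after a 17 hr compound exposure of wild-type HepG2 cells seeded at 2,000 per well and pre-incubated 5 hr.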

Test [10] in a line: Caspase-3/7 induction in CHO-K1 cells by small molecules, qHTS cell viability counter screen (AID 1346979). Also: % is scaled to controls: 0 for no effect and ±100 for the full control effect; nearly all actives have a fitted effect of over 35% in size. The method, boiled down:
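CellTiter-Fluor viability check, qHTS format: wild-type CHO-K1, 16hr compound treatment, 1hr reagent incubation, fluorescence read.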

Test [11] is described as follows: Caspase-3/7 induction in CHO-K1 cells by small molecules, qHTS assay (AID 1346980). Also: % is scaled to controls: 0 for no effect and ±100 for the full control effect; nearly all actives have a fitted effect of over 15% in size. The method, boiled down:
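Luminescent Caspase-Glo 3/7 read (30min, room temperature) quantified apoptosis induction. Cells were wild-type CHO-K1, treated with compound for 17hr at 37 C and 5% CO2.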

Test [12] in a line: Caspase-3/7 induction in HepG2 cells by small molecules, qHTS cell viability counter screen (AID 1346981). Also: series mostly up to about 92 µM; % is scaled to controls: 0 for no effect and ±100 for the full control effect; nearly all actives have a fitted effect of over 30% in size. The method, boiled down:
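Counter screen for cytotoxicity: HepG2 exposed 16 hr to compounds, then CellTiter-Fluor viability signal (fluorescence, 1 hr reagent incubation).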

Test [13] addresses Nuclear receptor subfamily 1 group I member 2 (Homo sapiens) (UniProt O75469). The test can be described thus: Human pregnane X receptor (PXR) small molecule agonists, qHTS assay (AID 1346982). Also: nearly all actives have a fitted effect of over 35% in size. Also: potency is read from the fitted curve at half-maximal effect. As to activation: % is scaled to controls: 0 for no effect and ±100 for the full control effect. The method, boiled down: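 Luminescence (ONE-Glo, 30 min RT) after 24 hr compound exposure of PXR-Luc HepG2 cells; cells rested 5 hr post-plating in 5% charcoal-stripped FBS medium.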

In test [14] the target is Nuclear receptor subfamily 1 group I member 2 (Rattus norvegicus) (UniProt Q9R1A7). The test can be described thus: Rat pregnane X receptor (rPXR) activation by small molecules, qHTS assay (AID 1346983). Also: % is scaled to controls: 0 for no effect and ±100 for the full control effect; nearly all actives have a fitted effect of over 20% in size. As to conditions: rPXR luciferase reporter cells, One-Glo luminescence, 24 h; max activation: active compounds read high. The method, boiled down: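 Luminescent readout (One-Glo luciferase, 30 min room temperature) followed 24 hr compound treatment at 37 C of rPXR cells plated 2,000 per well and preincubated 5hr; qHTS format with compounds delivered in DMSO.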
Chain of Nuclear receptor subfamily 1 group I member 2 (Rattus norvegicus) (Q9R1A7 whole entry, looked up): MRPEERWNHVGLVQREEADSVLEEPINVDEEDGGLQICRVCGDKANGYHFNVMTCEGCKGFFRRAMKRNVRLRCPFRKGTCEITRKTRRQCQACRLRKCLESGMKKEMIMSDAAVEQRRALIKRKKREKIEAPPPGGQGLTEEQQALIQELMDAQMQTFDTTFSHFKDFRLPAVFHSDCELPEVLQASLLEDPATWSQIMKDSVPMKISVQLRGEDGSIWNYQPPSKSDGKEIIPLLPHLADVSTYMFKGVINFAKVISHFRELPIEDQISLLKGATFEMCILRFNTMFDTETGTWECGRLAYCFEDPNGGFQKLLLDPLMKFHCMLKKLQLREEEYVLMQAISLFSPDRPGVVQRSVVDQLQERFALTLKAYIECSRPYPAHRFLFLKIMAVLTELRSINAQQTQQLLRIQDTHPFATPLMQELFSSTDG

Test [15] has as its target Nuclear receptor subfamily 1 group I member 2 (Homo sapiens) (UniProt O75469). The experiment in a line: CYP3A4 induction through human pregnane X receptor (PXR) by small molecules, qHTS assay (AID 1346984). Also: nearly all actives have a fitted effect of over 40% in size. Also: potency is read from the fitted curve at half-maximal effect. The method, boiled down:
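DPX-2 reporter cells; 24h cpd, 37C; Luciferin-IPA 3uM final x3h; One-Glo 30 min RT; lumi read.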

Test [16] addresses Thyrotropin-releasing hormone receptor (Homo sapiens) (UniProt P34981). The experiment in a line: qHTS assay to identify small molecule antagonists of the thyrotropin-releasing hormone receptor (TRHR) signaling pathway (AID 1346877; active = well fitted inhibition curve with a large enough effect in the repeat runs, not every such curve was filed as active; also: series mostly up to about 51 µM; % is scaled to controls: 0 for no effect and ±100 for the full control effect). The method, boiled down:
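In this cell-based calcium flux format, HEK293 cells expressing TRHR received test compound for 5 min before the agonist TRH (1 nM final). Dye loading lasted 2 h at 37 °C.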

Test [17] has the same target. The experiment in a line: qHTS assay to identify small molecule agonists of the thyrotropin-releasing hormone receptor (TRHR) signaling pathway (AID 1346891; calls by dose curve; also: series mostly up to about 58 µM; % is scaled to controls: 0 for no effect and ±100 for the full control effect). The method, boiled down:
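Screening of agonists relied on calcium signalling in HEK293 cells expressing human TRHR: dye loading 2 h at 37 °C preceded compound addition and a 3-min fluorescence time course.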

Test [18] has as its target Cytochrome P450 2D6 (Homo sapiens) (UniProt P10635). The test can be described thus: Cytochrome P450 Family 2 Subfamily D Member 6 (CYP2D6) small molecule antagonists: luciferase reporter qHTS assay (AID 1671196). Also: nearly all actives have a fitted effect of over 50% in size. Also: potency is read from the fitted curve at half-maximal effect. The method, boiled down:
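Inhibition of CYP2D6 was gauged by loss of luminescence, since light produced tracks the luciferin generated from a proluciferin substrate. A 10 min room-temperature preincubation preceded 1 h NADPH-supported turnover.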
(In general: A reporter such as luciferase makes a cellular process visible.)

Test [19] deals with Cytochrome P450 2C19 (Homo sapiens) (UniProt P33261). The test can be described thus: Cytochrome P450 Family 2 Subfamily C Member 19 (CYP2C19) small molecule antagonists: luciferase reporter qHTS assay (AID 1671197). Also: potency is read from the fitted curve at half-maximal effect; nearly all actives have a fitted effect of over 65% in size. The method, boiled down:
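Enzyme-substrate mix with proluciferin substrate (P450-Glo CYP2C19 system) preincubated with compounds 10 min at room temperature; NADPH regeneration solution added, 37C for 1 h; detection reagent stops reaction, luminescence read after 20 min. Ketoconazole positive control.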

Test [20] addresses Nuclear receptor subfamily 1 group I member 2 (Homo sapiens) (UniProt O75469). The experiment in a line: Human pregnane X receptor (PXR) activation by small molecules, qHTS assay (AID 1346985). Also: % is scaled to controls: 0 for no effect and ±100 for the full control effect; nearly all actives have a fitted effect of over 40% in size. The method, boiled down: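 DPX-2 cells (HepG2 co-transfected with a PXR response element and a CYP3A4-promoter luciferase construct) were seeded at 2,000 per well, rested 5 hr at 37C, then exposed to DMSO-dissolved compounds for 24 hr. Activation was read as luciferase luminescence.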

Molecules are shown by their SMILES. Several values for one entry are separate records, joined by “and”; a condition that tells them apart may be missing. Identical values can stand only once. Unmarked numbers belong to inactive results. Inconclusive results are not listed. Activity calls are given as the source filed them. Unless noted, calls follow the shape of the dose curve; as a rule, active = well fitted curve in the direction sought with a large enough effect in the repeat runs; inconclusive = weak or mixed curves; inactive = no such curve, though single readings can be large; an effect the other way counts as inactive or inconclusive.

Chain of Nuclear receptor subfamily 1 group I member 2 (Homo sapiens) (O75469 whole entry, looked up): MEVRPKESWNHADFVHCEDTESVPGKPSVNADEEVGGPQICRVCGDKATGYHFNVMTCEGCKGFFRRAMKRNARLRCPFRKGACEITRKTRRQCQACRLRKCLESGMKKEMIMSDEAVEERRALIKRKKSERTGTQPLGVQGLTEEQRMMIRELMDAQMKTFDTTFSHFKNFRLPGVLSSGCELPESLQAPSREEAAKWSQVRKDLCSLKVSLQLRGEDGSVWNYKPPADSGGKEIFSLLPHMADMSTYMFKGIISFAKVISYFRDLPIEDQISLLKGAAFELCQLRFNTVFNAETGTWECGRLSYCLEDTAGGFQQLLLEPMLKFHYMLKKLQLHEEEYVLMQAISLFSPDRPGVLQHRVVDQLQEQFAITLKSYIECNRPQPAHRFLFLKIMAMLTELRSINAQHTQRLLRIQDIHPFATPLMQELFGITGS
Chain of Progesterone receptor (Homo sapiens) (P06401 whole entry, looked up): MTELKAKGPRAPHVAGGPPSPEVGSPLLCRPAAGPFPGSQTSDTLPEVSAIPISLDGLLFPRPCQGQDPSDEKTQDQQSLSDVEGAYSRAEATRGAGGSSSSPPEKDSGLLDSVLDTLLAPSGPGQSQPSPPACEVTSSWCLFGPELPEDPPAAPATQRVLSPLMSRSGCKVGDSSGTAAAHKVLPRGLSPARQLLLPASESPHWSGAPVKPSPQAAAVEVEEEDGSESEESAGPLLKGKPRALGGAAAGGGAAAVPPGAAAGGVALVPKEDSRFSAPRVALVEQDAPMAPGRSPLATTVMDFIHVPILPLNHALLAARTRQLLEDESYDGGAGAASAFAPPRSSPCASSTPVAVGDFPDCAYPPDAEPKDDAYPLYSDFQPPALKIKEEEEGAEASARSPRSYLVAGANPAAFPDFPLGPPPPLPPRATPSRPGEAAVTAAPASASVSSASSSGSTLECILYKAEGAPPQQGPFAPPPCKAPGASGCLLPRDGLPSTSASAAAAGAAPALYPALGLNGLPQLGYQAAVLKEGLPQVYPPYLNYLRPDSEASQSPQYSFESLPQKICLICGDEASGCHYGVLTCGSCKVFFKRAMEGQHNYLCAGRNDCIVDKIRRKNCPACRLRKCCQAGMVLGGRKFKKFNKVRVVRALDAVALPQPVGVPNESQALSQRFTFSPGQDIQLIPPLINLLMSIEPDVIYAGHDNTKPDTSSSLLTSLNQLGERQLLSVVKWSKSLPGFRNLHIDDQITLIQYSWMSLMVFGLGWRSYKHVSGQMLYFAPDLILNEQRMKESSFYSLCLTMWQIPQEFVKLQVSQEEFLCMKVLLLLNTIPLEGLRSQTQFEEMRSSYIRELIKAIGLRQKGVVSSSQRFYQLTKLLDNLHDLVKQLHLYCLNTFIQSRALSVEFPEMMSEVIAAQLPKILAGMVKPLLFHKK
Chain of Cytochrome P450 2D6 (Homo sapiens) (P10635 whole entry, looked up): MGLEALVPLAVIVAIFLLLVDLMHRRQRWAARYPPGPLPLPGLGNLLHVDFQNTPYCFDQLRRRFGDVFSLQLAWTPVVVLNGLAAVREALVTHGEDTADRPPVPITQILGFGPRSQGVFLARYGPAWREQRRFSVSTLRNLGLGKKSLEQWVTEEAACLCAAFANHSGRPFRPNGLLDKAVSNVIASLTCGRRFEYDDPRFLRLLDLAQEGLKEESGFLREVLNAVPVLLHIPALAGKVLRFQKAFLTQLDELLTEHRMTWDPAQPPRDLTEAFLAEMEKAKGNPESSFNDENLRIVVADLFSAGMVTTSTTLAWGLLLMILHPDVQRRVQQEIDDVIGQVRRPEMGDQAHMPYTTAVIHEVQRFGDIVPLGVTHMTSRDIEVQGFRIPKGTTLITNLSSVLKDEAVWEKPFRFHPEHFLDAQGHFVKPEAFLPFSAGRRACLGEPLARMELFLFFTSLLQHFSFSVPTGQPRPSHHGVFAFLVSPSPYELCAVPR
Chain of Thyrotropin-releasing hormone receptor (Homo sapiens) (P34981 whole entry, looked up): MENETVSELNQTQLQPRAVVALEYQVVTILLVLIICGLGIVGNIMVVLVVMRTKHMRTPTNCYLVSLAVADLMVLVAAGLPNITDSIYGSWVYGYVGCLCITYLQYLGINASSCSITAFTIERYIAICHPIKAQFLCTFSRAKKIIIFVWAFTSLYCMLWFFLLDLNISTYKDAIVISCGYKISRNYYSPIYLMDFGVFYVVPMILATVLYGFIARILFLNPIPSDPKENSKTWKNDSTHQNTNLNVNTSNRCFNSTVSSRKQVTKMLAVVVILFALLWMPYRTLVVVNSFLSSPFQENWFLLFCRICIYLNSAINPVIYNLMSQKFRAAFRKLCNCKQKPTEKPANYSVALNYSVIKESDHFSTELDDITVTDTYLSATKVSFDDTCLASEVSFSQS
Chain of Cytochrome P450 2C19 (Homo sapiens) (P33261 whole entry, looked up): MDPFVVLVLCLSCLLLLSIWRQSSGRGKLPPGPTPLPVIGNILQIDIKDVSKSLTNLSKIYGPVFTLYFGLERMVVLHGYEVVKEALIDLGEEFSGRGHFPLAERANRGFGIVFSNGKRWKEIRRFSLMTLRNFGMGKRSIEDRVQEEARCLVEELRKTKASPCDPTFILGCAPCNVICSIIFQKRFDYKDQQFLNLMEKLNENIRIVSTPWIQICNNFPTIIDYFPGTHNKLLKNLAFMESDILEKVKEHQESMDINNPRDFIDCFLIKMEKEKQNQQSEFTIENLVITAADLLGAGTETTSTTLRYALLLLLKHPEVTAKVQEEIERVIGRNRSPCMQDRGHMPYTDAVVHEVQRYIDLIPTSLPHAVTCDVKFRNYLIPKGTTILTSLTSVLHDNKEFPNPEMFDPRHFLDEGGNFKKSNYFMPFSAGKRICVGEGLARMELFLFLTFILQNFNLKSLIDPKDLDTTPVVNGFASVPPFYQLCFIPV

For `Cc1c(Cn2ccnc2)c2ccccc2n1CCC(=O)O`, the compound was called inactive in [1], in test [7] and in test [9]. The Potency result in test [2], in test [3], in [4], in test [5], in test [6] and in [8] was “inactive” each time. Moreover, the Potency entry in test [10], in [11], in test [12], in test [13] and in test [15] was “inactive” each time. The max activation in [14] is -1.57%.

As for `O=C(Nc1ccccc1)OCC(CN1CCCCC1)OC(=O)Nc1ccccc1` (centres undefined), the result in test [1], in [7], in test [16] and in test [9] was inactive. In addition, the Potency in test [2] is 23.7 µM (active); in test [13], 2.37 µM (active); in test [15] it was 10 µM (active); in [18], 0.436 µM (active); in test [19] it was 8.71 µM (active). For the same compound, the Potency entry in test [3], in test [4], in test [5], in [6], in test [17] and in [11] was “inactive” each time. In [12], the Potency result is “inactive”. In addition, in test [14], the max activation is 0.646%.

Take `CC(=O)Nc1ccc(/C=N/NC(N)=S)cc1`: the compound was classed as inactive in [1], in test [7] and in [9]. The Potency entry in [2], in [3], in test [4], in test [5], in [6] and in test [8] was “inactive” in each case. Moreover, the Potency result in test [10], in test [11], in test [12], in [13], in [15] and in [20] was “inactive” throughout. In [18], the Potency entry was “inactive”. The max activation in [14] is -4.57% and -9.49%.

`CC(C)(Oc1ccc(Cl)cc1)C(=O)OCCCOC(=O)C(C)(C)Oc1ccc(Cl)cc1`: the compound was classed as inactive in test [1], in test [7], in test [16] and in test [9]. Besides, the Potency entry in [2], in test [3], in test [4], in test [5], in test [6] and in test [17] was “inactive” throughout. Moreover, the Potency result in test [10], in [11], in test [12], in test [13] and in test [18] was “inactive” throughout. Besides, the Potency in test [19] was 3.47 µM (active).

Regarding `COc1ccc(OC)c(OC)c1`, the result in [1], in test [7], in test [16] and in test [9] was inactive. Further, the Potency entry in test [2], in test [3], in test [4], in test [5], in test [6] and in test [8] was “inactive” in each case. Also, the Potency entry in test [10], in test [11], in test [12], in [13] and in [18] was “inactive” in each case.

As for `CNS(=O)(=O)Cc1ccc2[nH]cc(CCN(C)C)c2c1`, the compound was called inactive in test [1], in test [7], in test [16] and in test [9]. In addition, the Potency result in test [2], in [3], in test [4], in test [5], in [6] and in test [17] was “inactive” each time. Also, the Potency entry in [10], in [11], in test [12], in test [13], in [15] and in test [20] was “inactive” throughout. In test [14], the max activation was -4.94%. Further, the Potency in [18] was 24.5 µM (active).

In the case of `CCOc1ccc(NC(=O)CC(C)=O)cc1`, the compound was called inactive in test [1], in test [7], in [16] and in [9]. Also, the Potency result in test [2], in test [3], in test [4], in test [5], in test [6] and in [17] was “inactive” each time. For the same compound, the Potency entry in test [10], in [11], in [12] and in test [13] was “inactive” in each case. Also, in [18], the Potency is 35.6 µM (active).

For the compound `CC(C)NCC(O)c1cc(O)cc(O)c1` (centres undefined), the result in test [1], in test [7] and in test [9] was inactive. Moreover, the Potency result in [2], in test [3], in test [4], in test [5], in test [6] and in [8] was “inactive” each time. Besides, the Potency result in test [10], in test [11], in [12], in test [13], in [15] and in test [18] was “inactive” each time. In [14], the max activation was -6.91%.

These data come from PubChem BioAssay (Tox21).
